Shown are actives, neighbours in structure and some others; about 19% of the full set was active somewhere.
TDP1 cell noCPT: qHTS for Inhibitors of human tyrosyl-DNA phosphodiesterase 1 (TDP1): qHTS in cells in absence of CPT; AID 686978, 2013; hit rate 15% among 420,000; DT40 Tdp1-/- hTDP1 cells, no CPT, ATP luminescence, 48 h; Potency, µM (highest dose often 46.2 µM), inactives show at the top dose activity change, negative = growth inhibition, usual class: inhibitors; also: potency is read from the fitted curve at half-maximal effect; nearly all actives have a fitted effect of over 55% in size
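Stably hTDP1-transfected Tdp1-null chicken DT40 cells were treated with library compounds minus camptothecin and grown for at least 48 hr at 37 °C, after which cellular ATP was quantified by luminescence.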
TDP1 cell CPT: DT40-hTDP1 cell growth loss with CPT | chicken DT40 Tdp1-/-;hTDP1 cells + 20 nM CPT, ATP luminescence, 48 h | hit rate 12% among 420,000 | Potency, µM (titrated, usually from 46.2 µM), for the others: top-dose activity change, negative = growth inhibition, hits mostly inhibitors; also: potency is read from the fitted curve at half-maximal effect; nearly all actives have a fitted effect of over 55% in size
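Cell growth measured by CellTiter-Glo luminescence after a minimum 48 h, 37 C compound exposure with 20 nM CPT in Tdp1-knockout DT40 cells stably expressing hTDP1, seeded 400/well; qHTS titration format.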
HT1080-NT tox: kills 2HG-producing HT-1080-NT fibrosarcoma cells | HT-1080-NT fibrosarcoma viability, CellTiter-Glo ATP luminescence, 48 h | Potency, µM (series often up to 46.1 µM), without a hit: at the top dose activity, negative = less viability, hits mostly cytotoxic | hit rate 1.6% among 360,000 | AID 686970;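 also: NT is the 2HG producing partner of a matched IDH1 knockdown line; potency is read from the fitted curve at half-maximal effect; 0% = DMSO-treated cells and -100% = media-only wells without cells; nearly all actives have a fitted effect of over 55% in size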
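Read-out is CellTiter-Glo luminescence after 10 minutes at room temperature, following 48 hours' compound treatment of HT-1080-NT cells (750 cells/well, RPMI, 5% FBS, 37 degrees C).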
HT1080 IDH1KD tx: HT-1080 IDH1 knockdown cell toxicity (counter line); HT-1080 IDH1 knockdown viability, ATP luminescence, 48 h; Potency, µM (top dose mostly 46.1 µM), for inactives: at the top dose activity, negative = toxicity, usual class: cytotoxic; hit rate 2% among 360,000;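 also: potency is read from the fitted curve at half-maximal effect; 0% = DMSO wells and -100% = cell-free medium wells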
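Knockdown cells (IDH1KD HT-1080) received compounds 2 h after plating at 750 cells/well and were kept 48 h at 37 °C in 5% FBS RPMI. A CellTiter-Glo luminescence read gave % activity for curve fitting.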
IL-1B inflam inh: inhibitors of inflammasome signaling (IL-1 beta secretion); AID 743279; hit rate 4.7% among 360,000; THP-1 LPS/ATP IL-1B secretion, AlphaLISA, 16 h; stronger effect = lower value; activity change, % at 57.5 µM; in the data active = activity change below about -50%; inconclusive = mostly about -30% to -49%
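Secreted IL-1B measured by AlphaLISA bead assay after 16 h compound exposure of THP-1 cells; compounds (final up to 57.5 uM) added 1 h before LPS (250 ng/mL) and ATP (1.25 mM) stimulation; lower signal means less secretion.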
* hit, by the source's call; ? = inconclusive; . = no result shown. Unless noted, calls follow the shape of the dose curve; as a rule, active = well fitted curve in the direction sought with a large enough effect; inconclusive = small, poorly fitted or top-dose-only effect, or another doubt; inactive = no such curve, though single readings can be large; an effect the other way counts as inactive or inconclusive. Unless noted, % is scaled to controls: 0 for no effect and ±100 for the full control effect.

SMILES | TDP1 cell noCPT | TDP1 cell CPT | HT1080-NT tox | HT1080 IDH1KD tx | IL-1B inflam inh
CCOC(=O)[C@@H]1[C@H]2COc3cc(OC)ccc3[C@@H]2N2C(=O)N(c3ccc(C(F)(F)F)cc3)C(=O)[C@@]12C | 13µM* | ? | -1% | -3% | -2
COc1ccccc1OCc1ccc(C(=O)NC(C)(C)C)o1 | ? | -29% | -1% | -9% | 2
Fc1ccc(C2=NC(c3cccc(C(F)(F)F)c3)=Nc3ccccc3N2)cc1 | 18µM* | ? | . | . | .
COc1ccccc1CNC(=O)c1oc2c(c1C)-c1nn(Cc3ccc(Cl)cc3)cc1CC2 | 21µM* | 16µM* | . | . | .
Cc1occc1-c1nnc(SCC(=O)c2ccc(F)cc2)n1Cc1ccco1 | ? | ? | -1% | 3% | -10
CCN(CC)CC#CCC(C)(c1ccccc1)c1ccccc1 | 16µM* | ? | ? | ? | ?
NCC(c1ccc(Cl)cc1Cl)c1c[nH]c2ccccc12 (stereo not drawn) | 23µM* | 18µM* | ? | ? | -88*
O=C1c2ccccc2[C@@H]2C[C@@H](O)[C@H](Nc3cccc(C(F)(F)F)c3)CCN12 | ? | 23µM* | -2% | -2% | ?
COc1ccc(C(=O)N2CCc3ccccc32)cc1 | -26% | -6% | 0% | -2% | -4
O=C(c1cc(C2CC2)nn1-c1ccccc1)N1CCN(Cc2ccccc2F)CC1 | 23µM* | 16µM* | -10% | -18% | ?
CN(C)c1ccc(/C=C/c2ccnc3c(Cl)ccc(Cl)c23)cc1 | 10µM* | 11µM* | . | . | .
O=C(Nc1ccc(NC(=O)c2ccc([N+](=O)[O-])o2)cc1Cl)c1ccco1 | ? | ? | -13% | ? | .
CCOC(=O)NC(=O)CSc1nc(-c2ccc(C)c(C)c2)cn1-c1ccccc1 | ? | ? | -10% | -13% | -61*
COc1ccccc1NC(=O)Nc1nc(CC(=O)Nc2ccc(N(C)C)cc2)cs1 | ? | ? | 4% | 1% | ?
Cc1cc(C)c2c(=O)cc(C(=O)Nc3c(C)n(C)n(-c4ccccc4)c3=O)oc2c1 | -22% | 6% | . | . | .
ON=C1CCC2CCCCC2C1 (stereo not drawn) | -12% | -4% | -2% | 3% | -15
CC(=O)c1ccc(OC2(C)CCN(Cc3ccc(C)cc3)C2)cc1 (stereo not drawn) | ? | ? | -2% | 0% | 15
CNC(=O)/C=C1\NC(C)(C)Cc2ccccc21 | -16% | -2% | ? | ? | 7
O=C(NC(NNc1ccc([N+](=O)[O-])cc1)(C(F)(F)F)C(F)(F)F)c1ccc(Cl)cc1 | 29µM* | ? | -16% | ? | ?
S=C1NC2=C(CCCC2=C2SCCCS2)C(c2ccccc2)N1 (stereo not drawn) | ? | ? | 0% | 12% | -5
Cc1cccc(-n2ncc3c(Nc4c(C)cc(C)cc4C)ncnc32)c1 | 4.6µM* | 3.3µM* | . | . | .
Cc1c(C(=O)NCc2ccccc2)oc2c1-c1[nH]ncc1CC2 | -16% | ? | . | . | .
Cc1cc(C)cc(N(C(=O)c2nsc(Cl)c2Cl)C(C(=O)NC2CCCC2)c2ccc(O)cc2)c1 (stereo not drawn) | ? | -80% | -18% | ? | -80*
Cc1cc(C[n+]2cc(Br)ccc2N)c2ncccc2c1 | 10µM* | 12µM* | -7% | ? | -62*
O=C(CN1C(=O)NC(Cc2ccccc2)C1=O)Nc1ccc(F)c(F)c1F (stereo not drawn) | -7% | 16% | 6% | 15% | 7
SMILES | TDP1 cell noCPT | TDP1 cell CPT | HT1080-NT tox | HT1080 IDH1KD tx | IL-1B inflam inh
CCOc1ccc(S(=O)(=O)N2CCC(C(=O)Nc3cc(S(C)(=O)=O)ccc3Cl)CC2)cc1 | ? | ? | -4% | -1% | -19
Cc1cc(-c2ccc(C)c(S(=O)(=O)N(C(C)C)C3CCCCC3)c2)on1 | ? | 21µM* | . | . | .
O=C(NCc1n[nH]c(=S)n1-c1ccc([N+](=O)[O-])cc1)c1ccc(S(=O)(=O)N2CCOCC2)cc1 | -3% | -7% | 16% | 8% | -6
OCCNc1ncnc2c1cnn2Cc1ccccc1 | 7% | -9% | -3% | 4% | -14
O=C(NCc1ccccc1)C(CCc1ccccc1)n1c(=O)c(-c2ccccc2)nc2ccccc21 (stereo not drawn) | 2.3µM* | -76% | ? | ? | 50
Cc1cc(C)n(CCNc2nc3nonc3nc2N2CCCCC2)n1 | -7% | -4% | 29% | 26% | -8
O=C(c1ccccc1)N1CCN(c2nc3ccc([N+](=O)[O-])cc3s2)CC1 | 5.2µM* | 6.5µM* | -5% | -4% | -2
CC(=O)Nc1cccc(-c2ccnc3c2CC(C(=O)NCc2cccc(Cl)c2)O3)c1 (stereo not drawn) | 4.1µM* | 3.3µM* | ? | ? | 51
CC(=O)Nc1cccc(OCCCNC(=O)c2ccc(F)cc2)c1 | -8% | 5% | 0% | 6% | 26
CC(C)C[C@H](NC(=O)c1[nH]cnc1C(=O)N[C@@H](C)C(=O)OC(C)(C)C)C(=O)OC(C)(C)C | 12µM* | 18µM* | ? | ? | -61*
CCOCCCn1c(=NC(=O)c2ccco2)c(C(=O)OCC)cc2c(=O)n3cccc(C)c3nc21 | 12µM* | 16µM* | 0% | -1% | -20
COc1ccc(CNC(=O)C(C)n2ccc3cc(S(=O)(=O)N4CCCC4)ccc32)cc1OC (stereo not drawn) | 0.58µM* | 0.29µM* | . | . | .
O=C(Cn1c2ccccc2c2nc3n(c(=O)c21)CCCS3)Nc1ccccc1 | ? | 13µM* | ? | ? | ?
C=CCn1c(SCC(=O)Nc2cccnc2Cl)nnc1-c1ccccc1F | ? | -19% | 2% | 2% | -8
Cc1ccc2sc(NC(=O)C3CC3)nc2c1C | ? | ? | 1% | 1% | 9
CC(C)C[C@H]1CNC(=O)C(=O)N1CC1CCN(CC2CCC(C(C)(C)C)CC2)CC1 (stereo partly drawn) | ? | -10% | 4% | 4% | ?
CC(C)(C)c1ccc(C(=O)NNc2ncccc2-n2cccc2)cc1 | 13µM* | 13µM* | -5% | -1% | -5
CCC1CCCCN1CCCNC(=O)CSc1nc2nc(C)c(Cc3ccc(C)cc3)c(C)n2n1 (stereo not drawn) | ? | 23µM* | ? | ? | ?
O=C(c1cc(C2CC2)nn1-c1ccccc1)N1CCN(S(=O)(=O)c2ccccc2)CC1 | 16µM* | ? | -2% | -11% | -14
Cc1cc(-c2ccccc2)nc(-c2ccccc2)c1C | -7% | 1% | 2% | 2% | 0
COc1ccccc1NC(=O)NCC1(N(C)C)CCCCC1 | -19% | 12% | 9% | 3% | -10
CCNC(=O)CSc1nc2ccccc2c(=O)n1CCCOC(C)C | -12% | -6% | 18% | 13% | 2
Cc1cccc(N2CCN(C(=O)c3ccc(CS(=O)c4cccc(Cl)c4)o3)CC2)c1C (stereo not drawn) | 0.92µM* | 0.82µM* | . | . | .
